# Reference: PubChem BioAssay AID1347165 (National Center for Advancing Translational Sciences (NCATS), 2019)
# Among all 220,000 compounds or so, about 5,700 (2.6%) were called active. Where a call stands in place of a potency, no number is given. Roughly 18% stayed inconclusive and do not appear here. The call rests on the fitted dose curve; in most records, active means well fitted inhibition curve with a large enough effect; inconclusive means small, poorly fitted or top-dose-only effect; inactive means no such curve, though single readings can be large or run the other way. This excerpt belongs to a sample that is enriched for actives.
# Molecular target: Lysine-specific demethylase 5B (Homo sapiens) (UniProt Q9UGL1)
# Sequence (Q9UGL1 whole entry, looked up): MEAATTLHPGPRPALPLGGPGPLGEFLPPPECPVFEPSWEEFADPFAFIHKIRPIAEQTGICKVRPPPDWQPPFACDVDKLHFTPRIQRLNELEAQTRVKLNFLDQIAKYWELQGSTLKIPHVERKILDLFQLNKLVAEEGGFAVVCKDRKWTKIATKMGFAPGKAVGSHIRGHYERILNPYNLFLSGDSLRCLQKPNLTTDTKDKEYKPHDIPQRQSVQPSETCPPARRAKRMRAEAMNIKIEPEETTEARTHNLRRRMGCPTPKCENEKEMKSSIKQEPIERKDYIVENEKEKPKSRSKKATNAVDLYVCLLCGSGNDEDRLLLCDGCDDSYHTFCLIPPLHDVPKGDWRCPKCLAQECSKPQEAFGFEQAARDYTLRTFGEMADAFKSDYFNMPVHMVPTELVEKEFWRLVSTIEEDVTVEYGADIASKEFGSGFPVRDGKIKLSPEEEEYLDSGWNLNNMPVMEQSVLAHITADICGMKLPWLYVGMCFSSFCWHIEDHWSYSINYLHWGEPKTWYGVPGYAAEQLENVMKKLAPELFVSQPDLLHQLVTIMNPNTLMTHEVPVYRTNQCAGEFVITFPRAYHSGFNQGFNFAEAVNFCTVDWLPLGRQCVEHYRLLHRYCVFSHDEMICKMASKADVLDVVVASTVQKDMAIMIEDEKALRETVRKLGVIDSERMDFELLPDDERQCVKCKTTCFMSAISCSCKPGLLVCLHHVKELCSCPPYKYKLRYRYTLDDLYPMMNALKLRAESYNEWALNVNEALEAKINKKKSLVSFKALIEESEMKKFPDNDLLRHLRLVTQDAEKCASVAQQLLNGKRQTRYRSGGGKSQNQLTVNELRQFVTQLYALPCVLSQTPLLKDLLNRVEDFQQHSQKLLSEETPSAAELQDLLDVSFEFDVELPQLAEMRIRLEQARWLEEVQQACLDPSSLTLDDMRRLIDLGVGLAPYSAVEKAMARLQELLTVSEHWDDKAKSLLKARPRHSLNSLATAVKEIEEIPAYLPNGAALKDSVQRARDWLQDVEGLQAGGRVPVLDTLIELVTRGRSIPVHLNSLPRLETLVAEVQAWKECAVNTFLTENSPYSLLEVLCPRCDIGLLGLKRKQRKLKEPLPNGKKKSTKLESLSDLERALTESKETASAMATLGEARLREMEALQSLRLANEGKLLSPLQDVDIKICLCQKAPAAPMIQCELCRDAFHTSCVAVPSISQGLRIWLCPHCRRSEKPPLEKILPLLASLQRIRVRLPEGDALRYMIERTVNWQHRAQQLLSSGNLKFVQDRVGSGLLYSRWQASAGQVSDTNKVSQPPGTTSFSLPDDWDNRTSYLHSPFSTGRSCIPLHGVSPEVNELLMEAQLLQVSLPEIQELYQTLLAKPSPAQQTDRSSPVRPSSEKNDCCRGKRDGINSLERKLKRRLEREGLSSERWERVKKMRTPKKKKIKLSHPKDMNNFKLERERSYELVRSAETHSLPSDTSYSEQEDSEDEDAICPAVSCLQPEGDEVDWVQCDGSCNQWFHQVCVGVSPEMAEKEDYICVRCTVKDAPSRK
# Experiment: Primary screen for KDM5B Histone Demethylases FDH-coupled qHTS; further: nearly all actives have a fitted effect of over 70% in size
# Settings: FDH-coupled NADH fluorescence (FDH is formaldehyde dehydrogenase); series mostly up to 57.7 µM
# In short: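 Inhibition is measured as reduced NADH fluorescence generation from FDH coupling to formaldehyde release. Truncated KDM5BΔAP at 200 nM final acts on H3K4me3 peptide (12.5 µM in substrate mix) in pH 7.5 HEPES buffer with Tween-20, 30 min, room temperature.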
# Potency means the concentration at half of the fitted maximal effect.
row,SMILES,Potency
1,Cc1nc(CNC(=O)[C@H]2CCC[C@@H](O)C2)nc2c1CCCC2,inactive
2,CN(Cc1ccccc1)C(=O)C1(C)CCCc2cnc(Nc3cccnc3)nc21 (stereo unspecified),inactive
3,CCOc1ccccc1CN1CCC2(CCN(C(=O)c3cccc(Cl)c3)CC2)Oc2ccccc21,25.1 µM (active)
4,COc1ccc(-c2noc(-c3cccn3CC(=O)Nc3cc(Cl)ccc3OC)n2)cc1F,inactive
5,COCCN1CCOc2nc(-c3cccc(C)c3)ncc2C1=O,inactive
6,Cc1ccccc1NC(=O)CN1C(=O)C(C)(C)c2ccccc21,inactive
7,CCN1C(=O)C(=O)N(CC(=O)Nc2cc(C)ccc2C)C1=O,inactive
8,CCCCS(=O)CC(O)CCl (stereo unspecified),inactive
9,Cc1cccc(NC(=O)CSCC(=O)Nc2nnc(C3CC3)s2)c1,inactive
10,Fc1ccc(N2CCCN(CC3[C@H]4CNC[C@@H]34)CC2)cc1 (stereo partly specified),inactive
11,COc1ccc(F)cc1-c1ncc2c(n1)OCCN(CC1CC1)C2=O,35.5 µM (active)
12,CCCn1nc(C(=O)OCc2nc(-c3cccc(OC)c3)no2)c2ccccc2c1=O,inactive
13,CC(=O)Nc1cccc(-c2nnc3n2CCCC3)c1,inactive
14,CC(C)CN[C@H]1[C@H](O)[C@H](O)C[C@@H]1c1ccc(N2CCOCC2)nc1,35.5 µM (active)
15,CCc1noc(-c2cn(C3CCN(C(=O)C4(c5ccccc5)CC4)C3)nn2)n1 (stereo unspecified),inactive
16,COC(=O)[C@@H]1CN(C(=O)c2cccnc2)CCN1C(C)=O,inactive
17,Cc1oc2ccn(Cc3ccccc3F)c(=O)c2c1C(=O)NCCCN1CCCCC1C (stereo unspecified),inactive
18,COc1ccccc1C1=NS(=O)(=O)N(C)C(C(=O)N2CCN(Cc3ccccc3)CC2)=C1,inactive
19,O=C(NCc1ccc(Cl)cc1)c1cccn2nccc12,35.5 µM (active)
20,COc1ccc(NC(=O)O[C@@H]2CO[C@H]3[C@@H]2OC[C@@H]3NC(=O)NC2CCCCC2)cc1,inactive
21,COc1ccc(C2=NC(c3ccncc3)=Nc3ccc(Br)cc3N2)cc1,inactive
22,COc1ccc(-c2[nH]ncc2CN2CCCC(C(=O)NCc3ccccc3)CCNC(=O)CC2)cc1 (stereo unspecified),inactive

row,SMILES,Potency
1,COc1ccc2c(c1)C=C(C(=O)NCc1cc(Br)ccc1OC)CO2,inactive
2,O=C(NCc1ccc(F)cc1F)c1nnn2c1COC(c1ccc(Br)cc1)C2 (stereo unspecified),inactive
3,CCN(CCCNC(=O)c1nn(-c2ccc(OC)cc2)c(=O)c2ccccc12)Cc1ccccc1,inactive
4,Cc1cc2ccccc2n1CCNC(=O)c1ccc(F)cc1,inactive
5,CC1(C)CC(=O)C2=C(C1)OC(N)=C(C#N)C2c1ccc(C(F)(F)F)cc1 (stereo unspecified),inactive
6,COc1ccc(CNC(=O)c2cc3c(s2)CN(C2CC2)C3)cc1OC,11.2 µM (active)
7,COc1ccc(NC(=O)CCCC2CCCCC2)c(OC)c1,inactive
8,Cc1ccc(OCC(=O)Nc2ccc3oc(=O)ccc3c2)cc1C,inactive
9,COc1ccc2c(CC(=O)N3CCc4cc(OC)c(OC)cc4C3)coc2c1,inactive
10,O=C(Nc1cccnc1)[C@@H]1C[C@@H](c2ccc(F)cc2)N([S+](=O)([O-])c2ccccc2)C1,inactive
11,C/C(=C\c1ccc([N+](=O)[O-])cc1)C(=O)c1ccccc1,inactive
12,COCC(=O)N1CCN(C2CCN(CCc3ccccc3)C2=O)CC1 (stereo unspecified),inactive
13,Cc1cc(Br)c(S(=O)(=O)NCCO)cc1C,inactive
14,CN(C)Cc1cccc(-c2cc(-c3ccncc3)c3cncn3c2)c1,28.2 µM (active)
15,CC(C)(O)CCc1cccc(C(=O)NC2CCN(c3ncccc3C#N)CC2)c1,22.4 µM (active)
16,COc1cccc(CN2CCN(Cc3ncccc3C)CC2)c1O,inactive
17,Cc1nn(-c2ccc(C(C)(C)C)cc2)c(C)c1[C@@H]1C=C[C@@H](NC(=O)c2ccco2)C1,31.6 µM (active)
18,CN1CCC2(C1)CN(CC1CCOCC1)c1ccc(C(=O)NCCCn3ccnc3)cc12 (stereo unspecified),39.8 µM (active)
19,Cc1cccc(C)c1-c1nc(C(=O)NCc2ccc(F)cc2)n2ccccc12,28.2 µM (active)
20,CN(C)c1ccc(C(=O)/C=C/c2ccncc2)cc1,inactive
21,CCC(C)c1ccc(-n2c(SCC(=O)N3CCC3)nc3ccccc3c2=O)cc1 (stereo unspecified),inactive
22,CC(=O)Nc1ccc(SC2CCCCCC2=O)cc1 (stereo unspecified),inactive

row,SMILES,Potency
1,CCOc1ccc(CC(=O)N2CCCC3(C2)Nc2cccnc2NC3=NC2CCCC2)cc1 (stereo unspecified),28.2 µM (active)
2,COc1ccc(-c2ccc3ncn(C4CC4)c(=O)c3n2)cn1,39.8 µM (active)
3,Cn1c(=O)[nH]c(=O)c2c1nc(N1CCNCC1)n2CC(N)=O,inactive
4,CC(C)(C)c1ccnc(N[C@H]2CO[C@H]3[C@@H]2OC[C@H]3OC(=O)Nc2cccc(C(F)(F)F)c2)n1,inactive
5,O=C(NC1CCCN(c2cc(-c3ccccc3)[nH]n2)C1)c1cccc2[nH]ccc12 (stereo unspecified),28.2 µM (active)
6,Cc1noc(-c2cccn3c(CNC(=O)c4ccco4)nnc23)n1,28.2 µM (active)
7,O=C(c1ccco1)N1CCC(C(=O)N2CCN(C(=O)C3CC3)CC2)CC1,inactive
8,Cc1nn2c(c1-c1ccccc1C(C)C)N(C(=O)c1cccc(C#N)c1)CCC2,inactive
9,N#Cc1cccc(NC(=O)CSc2ccccc2C(=O)Nc2ccc3c(c2)OCCCO3)c1,inactive
10,O=C(O)COc1ccc2c(=O)c(Oc3ccc(Cl)cc3)coc2c1,inactive
11,NC(=O)c1cccc(-c2ncc3c(n2)OCCN(CC2CC2)C3=O)c1,inactive
12,Cc1cccc(C)c1NC(=O)CSc1nc2c(cc1C#N)CCCC2,inactive
13,Oc1ccc(-c2nc3ccc(Cl)cn3c2Nc2ccc3c(c2)OCO3)cc1,inactive
14,Cc1ccc2nc(C3CCCN(Cc4ccc(C#N)cc4)C3)[nH]c(=O)c2c1 (stereo unspecified),inactive
15,COc1ccc2cc(C(=O)N3CCC(C(C)C(=O)NCCCN4CCCC4)CC3)[nH]c2c1 (stereo unspecified),inactive
16,COCC1CN(C(C)=O)CC12CCN(C(=O)NCc1cccc(OC)c1)CC2 (stereo unspecified),inactive
17,COc1ccc(CNC(=O)c2ccc3c(c2)nc2n3CCOC2)c(OC)c1,inactive
18,Cc1cccnc1NC(=O)C1c2ccccc2C(=O)N(C2CCCC2)C12CCCC2 (stereo unspecified),15.8 µM (active)
19,CCn1cc(C(=O)N2C[C@@H](COCC3CC3)[C@H](c3ccccn3)C2)cn1,inactive
20,CCC1CCc2c(sc(NC(=O)C(CC)CC)c2C#N)C1 (stereo unspecified),inactive
21,CN(C)C[C@@H]1CN(C)C[C@H]1NC(=O)c1ccnnc1,inactive
22,COc1cccc(C2Cn3nnc(-c4nc(-c5ccccc5F)no4)c3CO2)c1 (stereo unspecified),inactive

row,SMILES,Potency
1,CCOc1ccc(NC(=O)CN(C)C(=O)Cn2c(=O)cnc3ccccc32)cc1OCC,inactive
2,O=C(NCC1Cn2cccc2CN1Cc1ccccc1)c1ccco1 (stereo unspecified),28.2 µM (active)
3,CC(=O)Nc1ccc(C2(C(=O)NCCCN3CCOCC3)CCCCC2)cc1,inactive
4,O=C1Nc2ccccc2CC12CCN(CC1CC1)C2 (stereo unspecified),inactive
5,O=C(O)CC1(CC(=O)NC2CCN(Cc3ccccc3)CC2)CCCC1,inactive
6,Cc1cn2nc(C(=O)Nc3ccc(F)cc3F)cc2c(N(C)Cc2ccccc2)n1,inactive
7,Cc1nc2cc(NC(=O)c3ccc(C(=O)c4ccccc4)cc3)ccc2o1,inactive
8,Cc1ccc(-c2nnc3ccc(-c4ccoc4)nn23)nc1,31.6 µM (active)
9,CC1CCCN(CC(=O)Nc2cc(Cl)ccc2Oc2ccccc2)C1 (stereo unspecified),inactive
10,O=C(O)c1ccc2oc(-c3cccc(Cl)c3)nc2c1,inactive
11,C=CCNC(=O)C[C@@H]1CCN(C(=O)c2cccnc2)C[C@@H]1CC,inactive
12,COc1ccc(-c2c(NC(=O)C(C)C)oc3c(C)cccc3c2=O)cc1,inactive
13,c1cc(N2CCOCC2)ccc1-c1cc(-c2cn[nH]c2)c2cncn2c1,28.2 µM (active)
14,O=c1oc2ccccc2c(N2CCCC2)c1NS(=O)(=O)c1cccc(F)c1,inactive
15,CN(c1ccccc1)c1cc(=O)c2ccnc(NC3CCOCC3)c2o1,inactive
16,COc1ccc(-c2cc(N3CCN(C(=O)Cc4cccc(OC)c4)CC3)n[nH]2)cc1,inactive
17,COc1ccc(C(=O)N[C@H](c2cnn(C)c2)C2CC(O)C2)c(F)c1F (stereo partly specified),inactive
18,CCCNc1ccc2nnc(C)n2n1,inactive
19,Fc1ccc(Nc2nc(-c3ccccc3F)no2)cc1,inactive
20,Cc1occc1-c1nnc(SCC(=O)c2cc(C)n(C3CC3)c2C)n1C,inactive
21,FC(F)(F)c1cccc(-c2cc(C3=CCOCC3)c3cncn3c2)c1,35.5 µM (active)
22,O=C(CN1CCCCCC1)Nc1ccc(Cl)cc1F,inactive

row,SMILES,Potency
1,Cc1ccccc1C(=O)NCc1nnc2ccc(-c3ccccc3)nn12,31.6 µM (active)
2,COc1ccccc1C(=O)OCC(=O)NCCNC(=O)COC(=O)c1ccccc1OC,inactive
3,COc1ccc(C)cc1CN1CCN(C(=O)Nc2cccc(C)c2)CC1,inactive
4,CC/C(=N\NC(=O)c1ccc(C(C)(C)C)cc1)c1ccccc1,inactive
5,Cc1ccc2[nH]c(=O)c(COC(=O)c3ccccn3)cc2c1,inactive
6,Nc1nc2ccc([N+](=O)[O-])cc2[n+]([O-])n1,inactive
7,C=CCOc1cccc(NC(=O)c2ccccc2Cl)c1,inactive
8,CNCCCNC(=O)C(=O)Nc1cccc2[nH]ccc12,inactive
9,Cc1ccc(OCC(O)Cn2cnc3sccc3c2=O)c(C)c1 (stereo unspecified),inactive
10,CSc1ccc(CN(C)S(=O)(=O)c2ccc3c(c2)OCCCO3)cc1,inactive
11,CCN1CCC(N(C(=O)c2cc3ccccc3n2C)C2CC2)CC1,inactive
12,CN(CC1CCN(CCc2cccc(F)c2)CC1)C(=O)c1cn2cccnc2n1,28.2 µM (active)
13,O=C(Nc1ccccc1Cc1ccccc1)c1cccc[n+]1[O-],inactive
14,Clc1ccccc1C1(c2ccnc(NCCn3cccn3)n2)CCNCC1,28.2 µM (active)
15,Cc1noc(C)c1CC(=O)N1CCC(c2n[nH]c(=O)n2Cc2ccc(F)cc2)CC1,inactive
16,Cn1cc(-c2cc3n(n2)CCC(=O)N3CC(=O)NC2CCCCC2)c2ccccc21,inactive
17,CCCCN(CCCC)c1cccc(-c2cccc(N(CCCC)CCCC)c2)c1,inactive
18,CC(NC(=O)c1ccco1)c1ccc(-c2ccccc2)cc1 (stereo unspecified),inactive
